# PubChem BioAssay AID743449 (Broad Institute, 2014)
# In all, about 9,900 compounds went through this assay and about 90 (0.9%) were called active. Roughly 2% stayed inconclusive and do not appear here. The sample holds actives, similar compounds and a random draw of the others, so the mix is not that of the screen. A number with no mark means an inactive call.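 How the source made its calls: active means mean normalized replicate activity at least 50 and at least half of replicates each reaching 50; inconclusive means only one of the two criteria met; inactive means neither criterion met.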
# Experiment: reduction of CTGF mRNA in DLD1 cells – DLD1 colon cancer cells, RT-qPCR, single point, primary screen (AID 743449);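 further: 0% = neutral control wells and 100% = dasatinib control wells; higher means stronger suppression of CTGF expression like dasatinib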
# Details: 24 h, at 12.5 µM, stronger effect = higher value
row,SMILES,inhibition
1,O=C(c1cccc(F)c1)N1CCCCN2[C@@H](CO)[C@H](c3ccc(C#CC4(O)CCCC4)cc3)[C@@H]2C1,68.7% (active)
2,CN1C(=O)c2cc(NC(=O)c3cccc(Cl)c3)ccc2OC[C@H]2O[C@H](CC(=O)NC3CCCCC3)CC[C@H]21,-12.4%
3,C[C@H](CO)N1C[C@H](C)[C@@H](CN(C)C(=O)Nc2ccc3c(c2)OCO3)Oc2c(NC(=O)c3nc4ccccc4s3)cccc2C1=O,46.6%
4,C[C@@H]1CN([C@H](C)CO)C(=O)CCCn2nncc2CO[C@H]1CN(C)Cc1ccc(C(=O)Nc2ccccc2N)cc1,-132%
5,O=S(=O)(c1ccccc1)N1CCCCN2[C@@H](CO)[C@H](c3ccc(C#CC4CCCC4)cc3)[C@@H]2C1,1.07%
6,CCN1[C@@H]2c3ccc(C4=CCCC4)c(=O)n3C[C@@H]2[C@@H](CO)[C@@H]1C(=O)NC1Cc2ccccc2C1,-18.3%
7,O=C(c1ccccc1F)N1CC[C@H]2[C@H](CO)Nc3ccc(Br)cc3[C@H]21,-3.54%
8,CCCNC(=O)N(C)C[C@H]1[C@H](c2ccccc2)[C@@H](CO)N1C(=O)c1ccccc1,13.1%
9,C[C@@H]1CN([C@H](C)CO)C(=O)c2ccccc2-c2ccccc2CO[C@@H]1CN(C)C(=O)Nc1cccc(C(F)(F)F)c1,14.3%
10,CN1C(=O)c2cc(NC(=O)Cc3cccs3)ccc2OC[C@H]2O[C@@H](CC(=O)NCCc3ccncc3)CC[C@@H]21,-83.9%
11,COc1cccc(C#Cc2ccc3c(c2)O[C@@H](CN(C)C(=O)CN2CCOCC2)[C@@H](C)CN([C@@H](C)CO)S3(=O)=O)c1,50.7% (active)
12,CCC(=O)N(CC(C)C)C[C@@H]1[C@@H](c2ccccc2)[C@H](CO)N1C(=O)C1CCC1,3.26%
13,C[C@@H]1CN([C@@H](C)CO)C(=O)c2ccccc2-c2ccccc2CO[C@@H]1CN(C)S(=O)(=O)c1cn(C)cn1,63% (active)
14,COc1ccccc1CN1[C@@H]2c3ccc(C4=CCCC4)c(=O)n3C[C@H]1[C@H](CO)[C@H]2C(=O)N(C)C,2.56%
15,O=C(Nc1ccc(C(F)(F)F)cc1)Nc1ccc2c(c1)[C@H]1C[C@H](CC(=O)N3CCc4ccccc4C3)O[C@@H](CO)[C@H]1O2,57.2% (active)
16,C[C@@H]1CCCCO[C@H](CN(C)Cc2ccncc2)[C@H](C)CN([C@H](C)CO)C(=O)c2cc(NC(=O)Cc3ccccc3)ccc2O1,7.17%
17,CS(=O)(=O)N1[C@H](CO)[C@@H](c2ccc(-c3ccccc3F)cc2)[C@@H]1C#N,16.4%
18,O=C(Nc1ccc2c(c1)[C@@H]1C[C@H](CC(=O)N3CCc4ccccc4C3)O[C@H](CO)[C@@H]1O2)c1ccc2c(c1)OCO2,-19.3%
19,C[C@@H]1CN([C@H](C)CO)C(=O)c2ccccc2-c2ccccc2CO[C@H]1CN(C)C(=O)[C@@H]1CCCN1C,3.47%
20,C/C=C/c1cccc(-c2nc(C(=O)N3CCCCC3)cc3c2[C@H](CCO)N(C(=O)NC(C)C)C3)c1,1.73%
21,C[C@@H]1CN([C@H](C)CO)C(=O)Cc2cc(N(C)C)ccc2O[C@H]1CN(C)Cc1ccc(-c2ccccc2)cc1,-24.6%
22,C[C@H]1CC=CC[C@@H](c2ccc(F)cc2)NC(=O)[C@H](Cc2ccccc2)N(C)C(=O)c2ccccc2O1 (mixture of isomers),64% (active)
23,O=C(C1CCOCC1)N1C[C@H]2[C@@H](c3ccccc31)[C@H](CO)N2C(=O)Cc1ccccn1,-3.22%
24,Cc1noc(C)c1NC(=O)N(C)C[C@@H]1Oc2cc(C#CCN(C)C)ccc2S(=O)(=O)N([C@H](C)CO)C[C@H]1C,-1.27%

row,SMILES,inhibition
1,C[C@H]1CN([C@@H](C)CO)C(=O)c2ccccc2-c2ccccc2CO[C@@H]1CN(C)C(=O)[C@H](Cc1ccccc1)N(C)C,-17.8%
2,COc1ccc(NC(=O)N(C)C[C@@H]2Oc3c(NC(=O)CCCCCC(=O)Nc4ccccc4N)cccc3C(=O)N([C@@H](C)CO)C[C@H]2C)cc1,1.84%
3,C[C@H]1CN([C@@H](C)CO)C(=O)c2cc(-c3ccncc3)cnc2O[C@@H]1CN(C)C(=O)CN1CCOCC1,4.89%
4,O=S(=O)(c1ccccc1)N1CCCCN2[C@H](C1)[C@@H](c1ccc(C#CC3CCCC3)cc1)[C@@H]2CO,50.5% (active)
5,CCNC(=O)c1cc2c(c(-c3cccc(-c4ccccc4F)c3)n1)[C@H](CCO)N(C(=O)CC1CC1)C2,-97.9%
6,CN1[C@H](C(=O)Nc2nccs2)[C@@H](CO)[C@@H]2Cn3c(ccc(-c4ccccc4F)c3=O)[C@@H]21,-2.79%
7,COc1cccc(C(=O)Nc2ccc3c(c2)C(=O)N(C)[C@@H]2CC[C@H](CC(=O)N[C@@H](C)c4ccccc4)O[C@@H]2CO3)c1,-43.4%
8,COCC(=O)N1CC(=O)N2[C@H](CO)[C@@H](c3ccc(C#CC4CC4)cc3)[C@H]2C1,62.3% (active)
9,COCC(=O)N1[C@H](CO)[C@H](c2ccc(C#CC(C)C)cc2)[C@@H]1CNC(C)=O,26.8%
10,C[C@H](CO)N1C[C@H](C)[C@H](CN(C)C(=O)c2cc(-c3ccccc3)on2)OCc2cnnn2CCCC1=O,29.3%
11,CO[C@@H](CN(C)S(=O)(=O)c1ccc(C)cc1)[C@@H](C)CN([C@@H](C)CO)S(=O)(=O)c1cccc(Cl)c1,38.7%
12,C[C@H](CO)N1C[C@H](C)[C@H](CN(C)C(=O)Nc2ccc(C(F)(F)F)cc2)Oc2c(NC(=O)c3ccc(-c4nccs4)cc3)cccc2C1=O,-20.1%
13,C/C=C/c1ccc([C@H]2[C@@H](CNC(=O)CC3CC3)N(C(=O)CC)[C@H]2CO)cc1,-13.1%
14,COc1ccc(C(=O)N2C[C@H]3[C@@H](c4ccccc42)[C@@H](CO)N3Cc2ccccc2Cl)cc1,-11.9%
15,Cc1ccc(S(=O)(=O)N[C@@H]2C=C[C@@H](CC(=O)NCc3ccc(Cl)c(Cl)c3)O[C@H]2CO)cc1,31%
16,C[C@@H](NC(=O)C[C@H]1C=C[C@H](NS(=O)(=O)c2cccc(F)c2)[C@H](CO)O1)c1ccccc1,-23.7%
17,C[C@@H]1CCCCO[C@H](CN(C)Cc2ccc(C(=O)O)cc2)[C@@H](C)CN([C@@H](C)CO)C(=O)c2cc(N(C)C)ccc2O1,-1.12%
18,Cc1ccc(S(=O)(=O)Nc2ccc3c(c2)CC(=O)N([C@H](C)CO)C[C@@H](C)[C@H](CN(C)S(=O)(=O)c2ccccc2)O3)cc1,-17.2%
19,COc1ccc2c3c([nH]c2c1)[C@H](CO)NCC31CCN(C(=O)Cc2cccnc2)CC1,51% (active)
20,C[C@H](CO)N1C[C@H](C)[C@@H](CN(C)Cc2cccc(C(F)(F)F)c2)OCc2cnnn2CCCC1=O,-35.1%
21,C[C@H](CO)N1C[C@H](C)[C@@H](CN(C)S(=O)(=O)c2cn(C)cn2)OCc2ccccc2-c2ccccc2C1=O,13.5%
22,CC(C)[C@@H]1CC=CC[C@H](C)Oc2ccccc2C(=O)N(C)[C@@H](Cc2ccccc2)C(=O)N1 (mixture of isomers),15.6%
23,CS(=O)(=O)N1CC(=O)N2[C@H](C1)[C@@H](c1ccc(C#Cc3ccc(F)cc3)cc1)[C@@H]2CO,63.2% (active)
24,Cc1ccc(S(=O)(=O)Nc2ccc3c(c2)C(=O)N([C@@H](C)CO)C[C@@H](C)[C@H](CN(C)S(=O)(=O)c2cccs2)OCCCC[C@H](C)O3)cc1,-3.15%

row,SMILES,inhibition
1,O=S(=O)(c1ccccc1)N1CCCCN2[C@H](CO)[C@H](c3ccc(C#CC4CCCC4)cc3)[C@H]2C1,-84.2%
2,COCC(=O)N1CC(=O)N2[C@H](CO)[C@H](c3ccc(C#CC4CC4)cc3)[C@@H]2C1,-14.5%
3,Cc1noc(C)c1S(=O)(=O)N(C)C[C@H]1OCc2ccccc2-c2ccccc2C(=O)N([C@H](C)CO)C[C@H]1C,-25.8%
4,CCNC(=O)c1cc2c(c(-c3cccc(-c4ccccc4F)c3)n1)[C@@H](CCO)N(C(=O)CC1CC1)C2,59.3% (active)
5,CO[C@H](CN(C)S(=O)(=O)c1ccc(C)cc1)[C@H](C)CN([C@@H](C)CO)S(=O)(=O)c1cccc(Cl)c1,1.44%
6,COc1ccc(NC(=O)N(C)C[C@H]2Oc3c(NC(=O)CCCCCC(=O)Nc4ccccc4N)cccc3C(=O)N([C@H](C)CO)C[C@@H]2C)cc1,51% (active)
7,CN1C(=O)c2cc(NC(=O)c3cccc(F)c3)ccc2OC[C@@H]2O[C@@H](CC(=O)NCc3ccccc3Cl)CC[C@@H]21,36%
8,COc1ccc2c3c([nH]c2c1)[C@H](CO)NCC31CN(C(=O)Nc2c(C)noc2C)C1,-10.8%
9,O=C(C[C@H]1CC[C@H]2[C@@H](COC[C@@H](O)CN2C(=O)c2cccnc2)O1)NCC1CC1,6.53%
10,O=C(C[C@@H]1C=C[C@@H](NC(=O)c2ccncc2)[C@H](CO)O1)NCC1CC1,15.8%
11,CO[C@@H]1CN(C)C(=O)c2cc(NS(=O)(=O)c3ccccc3C)ccc2OC[C@@H](C)N(S(=O)(=O)c2ccccc2)C[C@H]1C,75.2% (active)
12,C[C@@H]1CN([C@@H](C)CO)S(=O)(=O)c2ccc(C#Cc3cccc(F)c3)cc2O[C@@H]1CN(C)S(=O)(=O)c1cn(C)cn1,40.9%
13,C[C@@H]1CN([C@@H](C)CO)S(=O)(=O)c2ccc(C#Cc3cccc(F)c3)cc2O[C@H]1CN(C)S(=O)(=O)c1cn(C)cn1,8.89%
14,C/C=C/c1ccc([C@@H]2[C@@H](C#N)N(c3nc(CC)cs3)[C@@H]2CO)cc1,44.5%
15,COc1ccc(NC(=O)N[C@H]2CC[C@H](CCNC(=O)CN3CCOCC3)O[C@H]2CO)cc1,-23.1%
16,C[C@H](O)C#Cc1ccc([C@H]2[C@@H](CO)N3CCCCN(C(=O)c4ccc5c(c4)OCO5)C[C@@H]23)cc1,53.3% (active)
17,OC[C@@H]1[C@@H](c2ccc(-c3cccnc3)cc2)[C@H]2CN(Cc3ccccn3)CCCCN12,-1.92%
18,COc1ccccc1NC(=O)N1CCCCN2[C@H](CO)[C@H](c3ccc(-c4cccc(C#N)c4)cc3)[C@H]2C1,19.1%
19,O=C(NCc1cccc(F)c1)[C@H]1[C@H](CO)[C@H]2Cn3c(ccc(-c4ccncc4)c3=O)[C@@H]1N2CC1CC1,-29.8%
20,CCCNC(=O)N1C[C@@H]2[C@H](c3ccccc31)[C@@H](CO)N2Cc1cccc(OC)c1,-37.6%
21,CCCNC(=O)N1[C@H](C#N)[C@H](c2ccc(C#Cc3cccc(F)c3)cc2)[C@H]1CO,12.2%
22,CO[C@H]1CN(C)C(=O)c2cc(NC(=O)Nc3ccccc3F)ccc2OC[C@@H](C)N(CCC(F)(F)F)C[C@@H]1C,8.27%
